TEAD-YAP block: TEAD-YAP interaction inhibition, primary screen, TEAD-YAP interaction inhibitor project, luminescence, HEK-TIYL cells. inhibition, % at 9.12 µM. TEAD-Gal4/YAP UAS-luciferase luminescence. 640,000 compounds, 1.4% hits. AID 1259422, 2018; in the data active means inhibition above about 32%
MITF inh: MITF inhibitors, primary screen, biochemical, AlphaScreen, human. Microphthalmia-associated transcription factor (Homo sapiens), O75030. AlphaScreen MITF homodimerization, bead proximity signal. inhibition, % at 2.6 µM. 650,000 compounds, 0.91% hits; in the data active means inhibition above about 50%
Target sequence (O75030 whole entry, looked up): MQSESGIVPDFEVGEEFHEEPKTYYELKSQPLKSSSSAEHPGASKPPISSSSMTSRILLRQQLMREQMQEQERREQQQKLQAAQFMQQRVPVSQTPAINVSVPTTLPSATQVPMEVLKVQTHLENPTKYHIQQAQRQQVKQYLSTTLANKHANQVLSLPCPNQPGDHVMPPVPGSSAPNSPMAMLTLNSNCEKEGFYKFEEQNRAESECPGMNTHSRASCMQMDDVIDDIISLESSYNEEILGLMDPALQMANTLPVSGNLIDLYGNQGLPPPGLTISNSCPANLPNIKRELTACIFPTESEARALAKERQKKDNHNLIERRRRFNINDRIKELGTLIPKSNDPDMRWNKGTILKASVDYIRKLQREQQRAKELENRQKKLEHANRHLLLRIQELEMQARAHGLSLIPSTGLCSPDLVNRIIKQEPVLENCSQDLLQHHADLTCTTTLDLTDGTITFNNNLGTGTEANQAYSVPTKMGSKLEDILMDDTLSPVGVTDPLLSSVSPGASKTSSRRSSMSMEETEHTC
GPR151 ag: activators of human GPR151, primary screen, cell-based, PathHunter beta-arrestin, luminescence. G-protein coupled receptor 151 (Homo sapiens), Q8TDV0. PathHunter beta-arrestin GPR151 cells. activation, % at 11.2 µM. 650,000 compounds, 1% hits. AID 1508602, 2020; in the data active means activation above about 4.9%
FBW7 act: FBW7 E3 ligase activators, primary screen, biochemical, AlphaScreen, human; F-box/WD repeat-containing protein 7 (Homo sapiens), Q969H0; AlphaScreen FBW7–phospho-cyclin E peptide binding, activator screen; normalized activity (activation), % at 26.1 µM; 650,000 compounds, 0.13% hits; AID 1259310, 2017; in the data active means normalized activity above about 1.9%;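 further: purified mutant Fbw7 with reduced substrate affinity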
A number is an active result. Only some compounds are listed: those with a hit (about 3.4% of all), similar ones and a draw of the others.

What do the screens show for `COc1cc(NC(=O)c2ccc3nc(-c4c(C)nn(C)c4C)sc3c2)cc(OC)c1OC`?
TEAD-YAP block: 35; MITF inh: inactive; GPR151 ag: inactive; FBW7 act: inactive

How did Cc1ccc(C(=O)/C=C\Nc2ccccc2[N+](=O)[O-])cc1 do in these assays?
TEAD-YAP block: inactive; MITF inh: inactive; GPR151 ag: inactive; FBW7 act: inactive

Results for Cc1c(=O)n(OCc2cccc(F)c2)c2ccccc2[n+]1[O-] ?
TEAD-YAP block: inactive; MITF inh: inactive; GPR151 ag: inactive; FBW7 act: inactive

How did COc1ccc(C(=O)C2CCN(S(=O)(=O)c3ccc(F)cc3)CC2)cc1 do in these assays?
TEAD-YAP block: 42; MITF inh: inactive; GPR151 ag: inactive; FBW7 act: inactive

Results for CCC[C@@H]1NC(=O)[C@@H]2C[C@H](NC(=O)Nc3ccc(C)c(Cl)c3)CN2C1=O ?
TEAD-YAP block: inactive; MITF inh: inactive; GPR151 ag: inactive; FBW7 act: inactive

Results for COC(=O)c1ccc(N2CCCCC2)c2c1C(=O)c1ccccc1C2=O ?
TEAD-YAP block: inactive; MITF inh: 54.8; GPR151 ag: inactive; FBW7 act: inactive

Results for CNC(=O)/C(C#N)=C/c1c(Oc2ccccc2C)nc2c(C)cccn2c1=O ?
TEAD-YAP block: 47; MITF inh: inactive; GPR151 ag: inactive; FBW7 act: inactive

Results for COc1cc(/C=N/NC(=O)c2cc(OC)c(OC)c(OC)c2)ccc1O ?
TEAD-YAP block: 56; MITF inh: inactive; GPR151 ag: inactive; FBW7 act: inactive

Results for O=C(/C=C/Nc1cccc(Cl)c1Cl)c1ccco1 ?
TEAD-YAP block: 53; MITF inh: inactive; GPR151 ag: inactive; FBW7 act: inactive

How did Cc1cc(/C=C2\SC(=Nc3ccccc3)NC2=O)c(C)n1-c1ccccc1 do in these assays?
TEAD-YAP block: 53; MITF inh: inactive; GPR151 ag: inactive; FBW7 act: inactive

Results for C/C(=N\N=C1/NC(=O)C(CC(=O)O)S1)c1ccc2ccccc2c1O (centres undefined) ?
TEAD-YAP block: inactive; MITF inh: 83.1; GPR151 ag: inactive; FBW7 act: inactive

What do the screens show for `O=C(CSc1ncccc1-c1nc2ccccc2[nH]1)NCc1ccco1`?
TEAD-YAP block: inactive; MITF inh: inactive; GPR151 ag: inactive; FBW7 act: inactive

What do the screens show for `CCOC(=O)c1ccc(NC(c2ccc(O)cc2O)P(=O)(OCC)OCC)cc1` (centres undefined)?
TEAD-YAP block: inactive; MITF inh: 52; GPR151 ag: inactive; FBW7 act: inactive

Results for O=C(O)c1cccc(-c2cnc3ccc(NCC4CC4)nn23)c1 ?
TEAD-YAP block: inactive; MITF inh: inactive; GPR151 ag: inactive; FBW7 act: inactive

Results for Cc1onc(-c2ccccc2Cl)c1C(=O)NC(C)Cc1c[nH]c2ccccc12 (centres undefined) ?
TEAD-YAP block: inactive; MITF inh: inactive; GPR151 ag: inactive; FBW7 act: inactive

Results for CCOc1ccc(C2NC(=S)NC(C)=C2C(=O)OCCOC)cc1 (centres undefined) ?
TEAD-YAP block: inactive; MITF inh: inactive; GPR151 ag: inactive; FBW7 act: inactive

How did Cc1ccc(Cc2cnc(NC(=O)/C=C/c3ccco3)s2)cc1 do in these assays?
TEAD-YAP block: 58; MITF inh: inactive; GPR151 ag: inactive; FBW7 act: inactive

Results for O=C(CSc1nnnn1-c1ccc(F)cc1F)Nc1ccc2c(c1)OCCO2 ?
TEAD-YAP block: 38; MITF inh: inactive; GPR151 ag: inactive; FBW7 act: inactive

Results for Cc1c(Cl)cnc(NC(=O)COC(=O)c2ccc(NC(N)=O)cc2)c1Cl ?
TEAD-YAP block: inactive; MITF inh: inactive; GPR151 ag: inactive; FBW7 act: inactive

How did COc1ccc(Nc2ncnc3c2cnn3-c2ccc(C)cc2C)cc1Cl do in these assays?
TEAD-YAP block: inactive; MITF inh: inactive; GPR151 ag: inactive; FBW7 act: inactive

How did c1ccc2[nH]c(CNc3nc(N4CCOCC4)nc4c3ncn4C3CCCCC3)nc2c1 do in these assays?
TEAD-YAP block: 74; MITF inh: inactive; GPR151 ag: inactive; FBW7 act: inactive

Results for CCOC(=O)N1CCN(C(c2ccccn2)c2cc(Cl)c3cccnc3c2O)CC1 (centres undefined) ?
TEAD-YAP block: inactive; MITF inh: 53; GPR151 ag: inactive; FBW7 act: inactive

Results for Cc1[nH]c2ccccc2c1SCCNC(=O)c1cc2ccccc2oc1=O ?
TEAD-YAP block: inactive; MITF inh: inactive; GPR151 ag: inactive; FBW7 act: inactive

Screening data as filed in PubChem BioAssay.
